# The source made the active and inactive calls. Unless noted, the rule behind the calls is not given here.
# Columns and labels:
# [1] = A549 cell viability effects, profiling panel, calcein-AM fluorescence, 48 h, basal (AID 1162); conditions: higher = more signal; note: test concentration not given here
# [2] = adipocyte viability effects, profiling panel, cell-based, 3T3-L1 adipocytes, calcein-AM fluorescence, 48 h, basal (AID 1163); conditions: 3T3-L1 adipocytes viability, higher = more signal; note: test concentration not given here
# [3] = HepG2 cell viability effects, profiling panel, calcein-AM fluorescence, 48 h, basal (AID 1164); conditions: higher = more signal; note: test concentration not given here
# [4] = MM1S cell viability effects, profiling panel, calcein-AM fluorescence, 48 h, basal (AID 1165); conditions: higher = more signal;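 note: viability of MM1S multiple myeloma cells under basal unstimulated conditions; test concentration not given here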
# [5] = basal RPMI8226 viability, no added stimulus, profiling panel, cell-based, calcein-AM fluorescence, 48 h, PK04 Diversity Set (AID 1166); conditions: RPMI8226 myeloma viability, higher = more signal;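 note: cells grown under basal conditions without added stimulus; test concentration not given here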
# [6] = basal HepG2 mitochondrial membrane potential changes, profiling panel, cell-based, JC-1 fluorescence, 24 h, 100 nL compound (AID 1167); conditions: higher = more signal; note: test concentration not given here
# [7] = basal 3T3-L1 adipocyte mitochondrial potential changes, profiling panel, cell-based, JC-1 fluorescence, 3T3-L1 adipocytes, 24 h, 100 nL compound (AID 1168); conditions: JC-1 mitochondrial fluorescence, higher = more signal, called active from +8 up or from −8 down; note: test concentration not given here
# [8] = basal RPMI8226 mitochondrial membrane potential changes, profiling panel, cell-based, JC-1 fluorescence, 24 h, 100 nL compound (AID 1169); conditions: RPMI8226 myeloma, JC-1 mitochondrial potential fluorescence, higher = more signal; note: test concentration not given here
# [9] = basal MM1S mitochondrial membrane potential changes, profiling panel, cell-based, JC-1 fluorescence, 24 h, 100 nL compound (AID 1170); conditions: higher = more signal; note: test concentration not given here
# [10] = A549 lung cancer cell viability effects, profiling panel, resazurin fluorescence, 24 h, PK04 Diversity Set (AID 1171); conditions: higher = more signal, called active from +8 up or from −8 down; note: test concentration not given here
# [11] = HepG2 liver cancer cell viability effects, profiling panel, resazurin fluorescence, 24 h, PK04 Diversity Set (AID 1172); conditions: higher = more signal; note: test concentration not given here
# [12] = basal S. cerevisiae growth modulation, no modifier, primary screen, OD600, strain BY4716, 24 h, basal condition (AID 1173); conditions: OD600, 24 h, higher = more signal, called active from +8 up or from −8 down
# [13] = MM1S myeloma cell viability, profiling panel, resazurin fluorescence, basal, 24 h, PK04 Diversity Set (AID 1174); conditions: higher = more signal, called active from +8 up or from −8 down;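 note: MM1S multiple myeloma cell line; test concentration not given here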
# [14] = target: Dihydroorotate dehydrogenase (quinone), mitochondrial (Plasmodium falciparum (isolate 3D7)) (UniProt Q08210); test: PfDHODH enzyme inhibitors, primary screen, biochemical, C-terminal His tag, absorbance 600 nm (AID 1175); conditions: DCIP absorbance 600 nm, higher = more signal, called active from +8 up or from −8 down;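 note: recombinant parasite enzyme with a five histidine tag at its C terminus; test concentration not given here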
# [15] = P. aeruginosa biofilm formation inhibitors, primary screen, strain PAO1, LB-PBS medium, absorbance 600 nm (AID 1176); note: test concentration not given here; conditions: P. aeruginosa PAO1 growth/biofilm, A600, 12 h; higher = more signal
# [16] = S. cerevisiae RM11-1a growth modifiers, primary screen, strain RM11-1a, OD600, basal, 24 h (AID 1177); conditions: OD600, 24 h, higher = more signal, called active from +8 up or from −8 down;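 note: cultures grown under basal conditions with no added stressor; test concentration not given here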
# [17] = E. coli acrAB mutant growth effects, primary screen, E. coli filamentation inducers, strain DRC39, OD650, 24 h (AID 1178); conditions: higher = more signal, called active from +8 up or from −8 down;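 note: growth measured as culture turbidity by optical density at 650 nm; test concentration not given here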
# [18] = E. coli acrAB mutant growth effects, primary screen, E. coli filamentation inducers, strain DRC39, OD650, 48 h (AID 1179);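 note: screen aims at cell division blockers that make cells filament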; conditions: E. coli DRC39 delta-acrAB growth, higher = more signal, called active from +8 up or from −8 down
# [19] = RPMI8226 myeloma cell viability, profiling panel, resazurin fluorescence, basal, 24 h, PK04 Diversity Set (AID 1180); conditions: higher = more signal;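 note: RPMI8826 multiple myeloma cell line at 5000 cells per well; test concentration not given here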
# [20] = target: E3 ubiquitin-protein ligase XIAP (Homo sapiens) (UniProt P98170); test: XIAP binders, primary screen, biophysical, small-molecule microarray, fluorescence 635 nm (AID 1181); conditions: small-molecule microarray binding, higher = more signal;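 note: score merges 667 nm emission and signal to noise over triplicate slides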
# Chain of E3 ubiquitin-protein ligase XIAP (Homo sapiens) (P98170 whole entry, looked up): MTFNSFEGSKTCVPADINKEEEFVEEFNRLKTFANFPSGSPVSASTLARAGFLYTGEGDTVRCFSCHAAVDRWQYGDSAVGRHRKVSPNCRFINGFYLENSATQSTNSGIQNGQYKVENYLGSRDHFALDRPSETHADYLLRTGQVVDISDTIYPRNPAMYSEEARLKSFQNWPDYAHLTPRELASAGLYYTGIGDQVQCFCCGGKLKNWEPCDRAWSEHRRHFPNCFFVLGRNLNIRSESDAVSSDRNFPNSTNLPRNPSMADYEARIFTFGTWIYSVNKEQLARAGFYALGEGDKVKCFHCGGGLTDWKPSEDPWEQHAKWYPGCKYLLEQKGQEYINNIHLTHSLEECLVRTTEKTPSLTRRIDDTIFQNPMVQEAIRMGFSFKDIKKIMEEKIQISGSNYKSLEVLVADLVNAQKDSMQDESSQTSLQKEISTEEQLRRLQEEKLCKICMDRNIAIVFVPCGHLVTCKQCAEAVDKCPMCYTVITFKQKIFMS
# Chain of Dihydroorotate dehydrogenase (quinone), mitochondrial (Plasmodium falciparum (isolate 3D7)) (Q08210 whole entry, looked up): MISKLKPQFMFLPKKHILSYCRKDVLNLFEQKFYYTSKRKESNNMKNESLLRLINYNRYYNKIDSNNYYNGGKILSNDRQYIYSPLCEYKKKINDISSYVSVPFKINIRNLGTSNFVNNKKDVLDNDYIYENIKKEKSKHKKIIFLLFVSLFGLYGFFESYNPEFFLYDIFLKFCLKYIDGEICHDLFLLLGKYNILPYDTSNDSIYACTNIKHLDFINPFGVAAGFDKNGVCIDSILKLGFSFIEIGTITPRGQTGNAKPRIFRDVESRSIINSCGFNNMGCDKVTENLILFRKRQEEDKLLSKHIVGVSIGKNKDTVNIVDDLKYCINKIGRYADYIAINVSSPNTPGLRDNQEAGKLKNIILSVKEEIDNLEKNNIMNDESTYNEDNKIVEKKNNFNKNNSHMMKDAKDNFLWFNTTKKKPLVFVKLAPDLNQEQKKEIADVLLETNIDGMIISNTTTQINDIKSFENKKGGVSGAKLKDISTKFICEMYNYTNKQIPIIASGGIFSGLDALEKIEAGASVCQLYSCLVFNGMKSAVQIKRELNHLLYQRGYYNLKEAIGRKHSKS
Compound,z-score [1],z-score [2],z-score [3],z-score [4],z-score [5],z-score [6],z-score [7],z-score [8],z-score [9],z-score [10],z-score [11],z-score [12],z-score [13],composite z-score [14],z-score [15],z-score [16],z-score [17],z-score [18],z-score [19],composite z-score [20]
CN(C)CCCN1C(=O)[C@@]2(Cc3ccccc31)c1ccccc1C(=O)N(Cc1ccccc1)[C@H]2c1ccc(CO)cc1,0.483,1.16,0.128,0.38,-2.79,0.343,-0.407 (inactive),-0.484,-1.28,0.726 (inactive),1.18,0.225 (inactive),1.04 (inactive),-6.03 (inactive),0.587 (inactive),-0.549 (inactive),0.672 (inactive),-0.245 (inactive),0.246,-0.176
C=CC[C@]1(C(=O)NCC(O)CO)N=C(c2ccc(OCCCO)cc2)O[C@H]1c1ccccc1N=[N+]=[N-] (stereo not given in full),-0.402,0.864,-0.735,-1.16,0.736,-0.285,0.13 (inactive),-0.49,0.857,0.702 (inactive),0.662,-0.746 (inactive),-0.302 (inactive),1.13 (inactive),0.755 (inactive),0.329 (inactive),0.769 (inactive),-0.579 (inactive),0.245,-0.106
CN(C)CCCCCCNC(=O)[C@@H]1C[C@@H]2C(=O)NCC(=O)N2[C@@H]1c1ccc(O)cc1,-0.627,0.5,-0.963,-0.539,0.71,-1.16,-0.782 (inactive),0.3,0.216,-0.898 (inactive),-1.01,-1.06 (inactive),-1.26 (inactive),-0.493 (inactive),-0.13 (inactive),-0.832 (inactive),-0.208 (inactive),-0.823 (inactive),-1.35,0.249
N#Cc1ccc(NN2C(C(O)c3ccco3)C=CC3C(=O)N(c4ccccc4)C(=O)C32)cc1 (stereo not given),-0.121,-0.908,1.26,-0.372,-0.197,-0.764,-0.829 (inactive),0.45,0.121,-0.2 (inactive),-0.674,-0.36 (inactive),-0.512 (inactive),0.0512 (inactive),1.07 (inactive),0.293 (inactive),-2.14 (inactive),-2.13 (inactive),-0.607,0.0794
O=C1O[C@@H](c2ccccc2)[C@@H](c2ccccc2)N2[C@@H](c3ccc(O)cc3)[C@]3(C(=O)Nc4ccc(C#CC5=CCCCC5)cc43)[C@@H](C(=O)Nc3nc4ccccc4s3)[C@H]12,0.583,-0.0897,1.46,-0.575,-1.81,-2.6,0.03 (inactive),-0.745,-1.02,-0.361 (inactive),0.235,-0.826 (inactive),-0.139 (inactive),-0.504 (inactive),2.14 (inactive),0.137 (inactive),0.591 (inactive),0.986 (inactive),-0.595,-0.0925
[N-]=[N+]=NCc1ccccc1C[C@]1(C(=O)NCCN2CCOCC2)COC(c2ccc(OCCCO)cc2)=N1,1.18,-0.487,0.652,0.689,-0.699,2.24,0.498 (inactive),-0.218,-1.05,0.169 (inactive),-0.801,-1.36 (inactive),-1.28 (inactive),0.456 (inactive),0.535 (inactive),-0.383 (inactive),0.786 (inactive),0.0653 (inactive),0.106,-0.0125
COC(=O)C(CC#Cc1ccc2c(c1)[C@]1(C(=O)N2)[C@H](c2ccccc2OCCO)N2[C@H](c3ccccc3)[C@H](c3ccccc3)OC(=O)[C@H]2[C@@H]1C(=O)Nc1nc2ccccc2s1)C(=O)OC,0.689,1.15,0.755,-3.33,-1.74,-2.74,-0.00705 (inactive),-0.905,-0.548,-0.203 (inactive),-0.449,1.4 (inactive),0.699 (inactive),-8 (inactive),3.7 (inactive),2.33 (inactive),-0.0715 (inactive),0.172 (inactive),1.05,0.0264
C=C[C@H](C)[C@H](OC(=O)Nc1ccc(SC)cc1)c1ccc(O)c2ccccc12,-0.561,-0.557,-1.51,-2.74,-3.78,-3.16,-0.818 (inactive),-0.939,-1.51,-1.12 (inactive),-1.13,-18.5 (active),-3.69 (inactive),-2.47 (inactive),0.802 (inactive),-3.62 (inactive),-1.46 (inactive),-1.6 (inactive),-2.55,0.0528
CC(C)CNC(=O)[C@@]1(c2ccc([N+](=O)[O-])cc2)CC(=O)N(C(C)C)[C@@H]1c1ccc(CO)cc1,0.264,-0.0455,0.0153,-1.07,0.399,0.621,-0.167 (inactive),0.604,-0.131,0.591 (inactive),-0.0273,-0.78 (inactive),1.23 (inactive),1.14 (inactive),-0.301 (inactive),-0.738 (inactive),0.474 (inactive),1.53 (inactive),1.37,-0.13
COC(=O)[C@@]1(Cc2ccccc2)[C@H]2c3cc(C(=O)N4CCCC4)n(CCO)c3C[C@H]2CN1C(=O)c1ccccc1,-0.258,0.577,0.345,-0.867,0.688,0.844,0.671 (inactive),0.0245,-0.77,-0.103 (inactive),0.445,0.192 (inactive),-0.892 (inactive),-1.2 (inactive),0.259 (inactive),-0.483 (inactive),0.355 (inactive),1.05 (inactive),0.309,0.202
COCCOC(=O)N1C(=O)[C@@]2(c3cc(C#Cc4ccc(OC)cc4)ccc31)[C@H](c1ccc(OCCO)cc1)N1[C@H](c3ccccc3)[C@H](c3ccccc3)OC(=O)[C@H]1[C@@H]2C(N)=O,-0.383,0.806,-0.792,-1.14,-2.7,-0.617,1.98 (inactive),-0.65,-1.11,-0.588 (inactive),-0.83,1.71 (inactive),-1.85 (inactive),-0.675 (inactive),3.36 (inactive),2.82 (inactive),0.721 (inactive),0.366 (inactive),-2.36,0.269
Cc1ccccc1C(O)C1C=CC2C(=O)N(Cc3ccccc3)C(=O)C2N1n1cnnc1 (stereo not given),-1.2,0.194,-0.734,-0.742,0.0991,-0.406,0.525 (inactive),-0.0549,-0.806,0.0882 (inactive),1.09,0.232 (inactive),-0.562 (inactive),-0.407 (inactive),0.726 (inactive),-0.226 (inactive),-0.197 (inactive),0.208 (inactive),-0.408,-0.184
OCCCC1=CC(c2cccs2)N(Cc2cccc(OC(F)(F)F)c2)CC1 (stereo not given),-0.686,-0.777,-1.13,-3.3,-3.79,-1.24,-1.13 (inactive),-0.733,0.478,0.397 (inactive),-0.505,-4.17 (inactive),-0.656 (inactive),-1.3 (inactive),-0.341 (inactive),-0.54 (inactive),0.0886 (inactive),-0.573 (inactive),-0.175,0.282
C=C(COC)/C(=C/C[C@@H](OC(=O)c1ccncc1)c1cccc(OCCO)c1)c1cc(C(=O)OC)ccc1OC,-0.637,-0.628,-1.45,-2.22,-2.37,1.37,-0.109 (inactive),-0.574,-1.26,-1.8 (inactive),-0.114,-18.2 (active),-0.477 (inactive),-7.37 (inactive),0.236 (inactive),-22.1 (active),0.802 (inactive),0.488 (inactive),0.0987,0.201
CCOC(=O)C1=CC[C@@H](c2cccc(Br)c2)N(S(=O)(=O)c2ccc(C)cc2)[C@H]1c1ccc([N+](=O)[O-])cc1,-0.699,-0.349,-0.203,-1.07,-1.24,1.45,0.097 (inactive),-0.841,-1.57,0.851 (inactive),0.157,0.25 (inactive),-0.343 (inactive),-1.26 (inactive),0.449 (inactive),-0.403 (inactive),-0.837 (inactive),-0.0589 (inactive),-1.14,-0.27
COCCOC(=O)N1C(=O)[C@@]2(c3cc(C#Cc4ccc(OC)cc4)ccc31)[C@H](C(=O)N1CCc3cc(OC)c(OC)cc3C1)[C@H]1C(=O)O[C@H](c3ccccc3)[C@H](c3ccccc3)N1[C@@H]2c1ccc(O)cc1,-0.0326,0.376,0.97,0.175,-0.393,-0.177,0.302 (inactive),-0.185,0.516,0.361 (inactive),-0.0637,1.12 (inactive),-0.108 (inactive),0.751 (inactive),0.858 (inactive),2.08 (inactive),-0.145 (inactive),0.26 (inactive),0.0506,0.202

# Source: PubChem BioAssay
